Hits are enriched below; roughly 0.9% of the tested compounds scored in any of these assays.
TAR Tat displ = TAR RNA-Tat peptide displacers, HIV-1, primary screen, biochemical, FRET, FAM/TAMRA-labeled Tat. HIV-1 TAR RNA, Tat peptide displacement FRET; stronger effect = higher value. z-score (test concentration not listed). 0.6% of 100,000 active. AID 1259389, 2018; active = z-score of 3 or more in at least 2 runs
CDC25B CDK2 inh = primary biochemical HTRF screen for blockers of M-phase inducer phosphatase 2 binding to CDK2/cyclin A; P30305+P24941; HTRF CDC25B-CDK2/CyclinA binding, anti-His/anti-Flag; stronger effect = higher value; z-score (no concentration beside the values); 0.72% of 94,000 active; in the data active = z-score above about 3.2
Numbers without * were called inactive.

`COc1ccc(OC)c(CN2CCN(Cc3ccc(OC)c(OC)c3)CC2)c1` gave TAR Tat displ 0.58 and CDC25B CDK2 inh -0.53.
CN(C(=O)c1cc2cccc([N+](=O)[O-])c2[nH]1)c1ccccc1Cl was read as CDC25B CDK2 inh 0.54.
For CN1CSC2=C(C#N)C(c3ccccc3)CC(=O)N2C1 (stereo not given) the results were TAR Tat displ 0.4 and CDC25B CDK2 inh 4.14.
Screening CC(C)OC(=O)Cn1c2ccc(Cl)cc2c2nc3ccccc3nc21 returned TAR Tat displ 2.63 and CDC25B CDK2 inh -1.39.
Screening COc1cccc(C=Nc2ccccc2SCCC#N)c1O returned CDC25B CDK2 inh 6.92*.
`CC1CN(C(=O)Nc2ccc(F)cc2)c2cc(Cl)ccc2O1` (stereo not given) gave TAR Tat displ 0.53 and CDC25B CDK2 inh -2.58.
CCOC(=O)c1nc2ccccc2n(C)c1=O was read as TAR Tat displ -1.32 and CDC25B CDK2 inh 23*.
Screening N#CC1=C2SCN(Cc3ccco3)CN2C(=O)CC1c1cccc2ccccc12 (stereo not given) returned TAR Tat displ 1.62 and CDC25B CDK2 inh -1.51.
`O=C1c2nccnc2C(=O)N1c1ccc(Br)cc1F` gave TAR Tat displ 1.06 and CDC25B CDK2 inh -0.77.
`COc1cccc(O)c1O` gave TAR Tat displ 13.4*.
For Cc1ccccc1N1CSC2=C(C#N)C(c3cccc(F)c3)CC(=O)N2C1 (stereo not given) the results were TAR Tat displ -1.51 and CDC25B CDK2 inh 8*.
For CC1C(=O)N2CCCc3cc(S(=O)(=O)N4CCCC4)cc1c32 (stereo not given) the results were TAR Tat displ 1.5.
`NNC(=O)Cc1csc(-c2cccc(-n3cccc3)c2)n1` gave CDC25B CDK2 inh 16.5*.
Screening Cc1cccnc1NC(=O)Nc1ccc2c(c1)N(C)C(=O)CS2 returned TAR Tat displ -1.46 and CDC25B CDK2 inh 5.7.
`CN(NC1OC(=O)c2ccccc21)c1ncc(C(F)(F)F)cc1Cl` (stereo not given) gave CDC25B CDK2 inh 0.08.
Screening O=C1C[C@@H](c2ccc(O)c(O)c2)Oc2cc(O[C@H]3O[C@@H](CO)[C@H](O)[C@@H](O)[C@@H]3O)cc(O)c21 returned TAR Tat displ 3.17.
`O=C(Nc1ccc(Cl)cc1Cl)c1csc(-c2cccnc2)n1` gave CDC25B CDK2 inh 0.81.
For O=c1cccc2ccc(O)c(O)c2c1O the results were TAR Tat displ 25.3*.
For Cc1ccc(S(=O)(=O)N2CCCC3(CCCCC3)C2)cc1 the results were TAR Tat displ 1.64 and CDC25B CDK2 inh 1.03.
`O=C(CN1C(=O)c2ccccc2S1(=O)=O)NCc1ccc2c(c1)OCO2` gave TAR Tat displ 1.76 and CDC25B CDK2 inh 0.09.
Screening N#CC1=C2SCN(C3CCCC3)CN2C(=O)CC1c1ccc(F)cc1 (stereo not given) returned TAR Tat displ 0.82 and CDC25B CDK2 inh 4.01*.
`O=C(Nc1ccc2nc3n(c(=O)c2c1)CCCCC3)C(=O)N1CCN(c2ccccc2)CC1` gave TAR Tat displ 1.67 and CDC25B CDK2 inh -0.09.
For Clc1cccc(N2CCN(Cc3nnc(-c4ccccc4)o3)CC2)c1 the results were TAR Tat displ 2.81 and CDC25B CDK2 inh -0.69.
C[C@@H]1O[C@@H](OC[C@H]2O[C@@H](Oc3c(-c4ccc(O)c(O)c4)oc4cc(O)cc(O)c4c3=O)[C@H](O)[C@@H](O)[C@@H]2O)[C@H](O)[C@H](O)[C@H]1O was read as TAR Tat displ 10.7*.
`COc1ccc(-n2cc(-c3ccc(OC)c(OC)c3)[nH]c2=O)cc1` gave TAR Tat displ 0.85 and CDC25B CDK2 inh -1.22.
`CCOc1cc(-c2cc(=O)c3ccccc3o2)ccc1O` gave TAR Tat displ 1.97 and CDC25B CDK2 inh -0.98.
C=CCNC(=O)c1c(NC(C)=O)sc2c1CCCC2 was read as TAR Tat displ -0.98 and CDC25B CDK2 inh -2.27.
Screening CCOC(=O)N1CCc2c(sc3c2C(=O)NC(c2ccccc2)N3)C1 (stereo not given) returned TAR Tat displ -0.19 and CDC25B CDK2 inh 0.33.
For Cc1cc(C)c(S(=O)(=O)Nc2ccc[nH]c2=O)c(C)c1 the results were TAR Tat displ -1.88 and CDC25B CDK2 inh 9.4*.
For CC1CSc2ccc(S(=O)(=O)NC3CCCC3)cc2NC1=O (stereo not given) the results were TAR Tat displ 0.76.
For CCCCNc1ncnc2sc(C(=O)O)c(C)c12 the results were TAR Tat displ 0.95.
`COc1cccc(Nc2nc(N3CCN(c4ccccc4)CC3)nc3c2cnn3C)c1` gave TAR Tat displ 0.16.
CCOC(=O)C1CCN(C(=O)Cn2nc(CC)n3c(cc4sc(C)cc43)c2=O)CC1 was read as TAR Tat displ 0.42 and CDC25B CDK2 inh -1.19.
For COc1cc(OC)cc(C(=O)Nc2nc3c(s2)CCc2ccccc2-3)c1 the results were CDC25B CDK2 inh -2.35.
Clc1ccc(Cc2nnc3sc(/C=C/c4cccs4)nn23)cc1 was read as TAR Tat displ 1.08 and CDC25B CDK2 inh -1.46.
For CCC(=O)Nc1ccc2nc(SCC(N)=O)sc2c1 the results were TAR Tat displ -0.15 and CDC25B CDK2 inh -1.72.
CCN(CC)C(=O)C1Sc2nnc(C)n2NC1c1ccccc1 (stereo not given) was read as TAR Tat displ 2.5 and CDC25B CDK2 inh -1.16.
For COc1ccccc1C1NC(=O)c2c(sc3c2CCN(C)C3)N1 (stereo not given) the results were TAR Tat displ -3.12 and CDC25B CDK2 inh 4.5*.
Screening N#CC1=C2SCN(Cc3ccco3)CN2C(=O)CC1c1ccc(OCc2ccccc2)cc1 (stereo not given) returned TAR Tat displ 0.22 and CDC25B CDK2 inh -1.75.
`CCc1ccc(S(=O)(=O)Nc2cc(Br)c(O)c3ccccc23)cc1` gave CDC25B CDK2 inh 17.9*.
Screening CC(C)Nc1cc(N2CCN(CCO)CC2)c2noc3c2c1C(=O)c1ccccc1-3 returned TAR Tat displ 9.49* and CDC25B CDK2 inh 0.08.
For O=[N+]([O-])c1cccnc1NCc1cccnc1 the results were TAR Tat displ 0.01 and CDC25B CDK2 inh 0.74.
`Cc1ccc(Cn2c(/C=C/c3ccco3)nc3ccccc32)cc1` gave TAR Tat displ -0.25 and CDC25B CDK2 inh 3.56*.
Screening Cc1cc(Nc2ccc3c(c2)OCO3)n2nc(-c3ccco3)nc2n1 returned TAR Tat displ 18.2*.
`COc1ccc(CNc2cc(C)nc3c(-c4ccc(OC)c(OC)c4)c(C)nn23)cc1` gave TAR Tat displ 0.44 and CDC25B CDK2 inh -2.53.
For O=C(NC1CCSC1=O)c1cccc(C(=O)NC2CCSC2=O)c1 (stereo not given) the results were TAR Tat displ 26.1* and CDC25B CDK2 inh -0.45.
Screening COC(=O)Cc1c(C)nc2nc(NCc3cccs3)[nH]n2c1=O returned TAR Tat displ 1.29 and CDC25B CDK2 inh 0.52.
Screening Cc1cc(C)c(S(=O)(=O)Nc2ccc(O)cc2)c(C)c1 returned TAR Tat displ 0.57 and CDC25B CDK2 inh -0.75.
For CC(=O)N/C(=C\c1ccc(NC(C)=O)cc1)C(=O)O the results were CDC25B CDK2 inh 0.91.
Cc1cc(C)cc(NC(=O)CSc2nc(-c3ccc(Cl)cc3)nc3cc(=O)[nH]n23)c1 was read as TAR Tat displ 22.9*.
`O=C(O)c1ccc([C@@H]2Nc3c(F)cccc3[C@@H]3C=CC[C@@H]32)cc1` gave TAR Tat displ 9.39* and CDC25B CDK2 inh 2.16.

Assay outcomes from PubChem BioAssay.
